# Test results: article PMC5540273 (PLoS ONE, 2017)
# Tested on: TAOK1
# Settings: concentration: 1 μM, replicates: in singlicate; n = 1
# 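Further: KINOMEscan kinase panel screen.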
row,SMILES,%Inh
1,O=c1[nH]cc(-c2ccc(N3CCOCC3)cc2)c2sc(-c3cn[nH]c3)cc12 [GSK2276055],68%
2,Cn1cc(-c2ccc3c(c2)CCN3C(=O)Cc2cccc(F)c2)c2c(N)ncnc21 [GSK2603358],0%
3,CN1CCN(CCCNc2nccc(-c3c(-c4ccc(F)cc4)nn4cc(C(F)(F)F)ccc34)n2)CC1 [GW621581],4%
4,Cc1ccc(C(=O)Nc2ccc(Nc3ccnc4cc(-c5nccs5)ccc34)cc2O)cc1.Cl [GW494702],0%
5,CC(C)(C)c1ccc2nccc(Nc3cccc(O)c3)c2c1 [GW856795],100%
6,Nc1n[nH]c2cnc(-c3ccccc3)cc12 [SB-642124],51%
7,CCc1ccc(-c2ccc3c(c2)-c2c(cnn2C)S(=O)(=O)N3C)cc1,0%
8,O=C(Nc1n[nH]c2nc(-c3ccc(O)cc3)ccc12)C1CC1 [SB-710363],98.9%
9,CC(=O)N1CCN(c2ccc(Nc3nccc(-c4sc(C(C)C)nc4-c4cccc(NS(=O)(=O)c5cccc(Cl)c5)c4)n3)cn2)CC1 [GSK1660437],0%
10,c1ccc(-c2n[nH]cc2Nc2ccnc3ccccc23)nc1 [GW694077],66%
11,Oc1cc(Nc2ccnc3cc(I)ccc23)ccc1F [GW552771],0%
12,COc1ccc(Nc2nccc(N3CCC(NC(=O)Nc4cccc(OC)c4)C3)n2)cc1 (stereo not shown) [GSK1379742],0%
13,COc1cc(Nc2nccc(-c3c(-c4cccc(NC(=O)c5c(F)cccc5F)c4)nn4ccccc34)n2)cc(OC)c1OC [GSK323521],0%
